These results are taken from PubChem BioAssay.

Activity calls are given as the source filed them.

A short description of test [1]: compound effects on lung adenocarcinoma cell viability – A549, calcein-AM fluorescence, 48 h, basal, profiling panel (AID 1162). As to conditions: higher = more signal.
The nature of test [2]: compound effects on differentiated 3T3-L1 adipocyte viability – cell-based, 3T3-L1 adipocytes, calcein-AM fluorescence, 48 h, basal, profiling panel (AID 1163). The conditions noted are these: 3T3-L1 adipocytes viability, higher = more signal.
A short description of test [3]: compound effects on hepatocellular carcinoma cell viability – HepG2, calcein-AM fluorescence, 48 h, basal, profiling panel (AID 1164). The conditions noted are these: higher = more signal.
A short description of test [4]: compound effects on multiple myeloma cell viability – MM1S, calcein-AM fluorescence, 48 h, basal, profiling panel (AID 1165). As to conditions: higher = more signal.
Test [5] in a line: calcein-AM signal in unstimulated myeloma cells – cell-based, calcein-AM fluorescence, 48 h, PK04 Diversity Set, profiling panel (AID 1166).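 Further: cells grown under basal conditions without added stimulus.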 As to conditions: RPMI8226 myeloma viability, higher = more signal.
The nature of test [6]: JC-1 mitochondrial signal, unstimulated HepG2 cells – cell-based, JC-1 fluorescence, 24 h, 100 nL compound, profiling panel (AID 1167). The conditions noted are these: HepG2 mitochondrial potential, higher = more signal.
Test [7] is described as follows: JC-1 mitochondrial signal, unstimulated adipocytes – cell-based, JC-1 fluorescence, 3T3-L1 adipocytes, 24 h, 100 nL compound, profiling panel (AID 1168). As to conditions: JC-1 mitochondrial fluorescence, higher = more signal, called active from +8 up or from −8 down.
Test [8] in a line: JC-1 mitochondrial signal, unstimulated myeloma cells – cell-based, JC-1 fluorescence, RPMI8226, 24 h, 100 nL compound, profiling panel (AID 1169). As to conditions: JC-1 mitochondrial potential fluorescence, higher = more signal.
A short description of test [9]: JC-1 mitochondrial signal, unstimulated MM1S myeloma – cell-based, JC-1 fluorescence, 24 h, 100 nL compound, profiling panel (AID 1170). The conditions noted are these: MM1S mitochondrial potential, higher = more signal.
Test [10] can be described thus: resazurin metabolic signal in A549 cells – cell-based, resazurin fluorescence, 24 h, PK04 Diversity Set, profiling panel (AID 1171). As to conditions: A549 viability, higher = more signal, called active from +8 up or from −8 down.
Further: test concentration not given here.

`O=C1C[C@@H](O)[C@@H](O)[C@@H]2[C@@H]3C(=O)N(c4cccc(Oc5ccccc5)c4)C(=O)[C@@H]3CC[C@@H]12`: the z-score was 0.494 in [1]; -0.202 in test [2]; -0.323 in [3]; 0.309 in test [4]; -0.0677 in [5]; -0.0107 in test [6]. The z-score in test [7] was 0.615 (inactive); in test [8], 0.54; in test [9], 0.531; in test [10], -0.187 (inactive).

Consider `O=C1[C@H]2[C@H]3[C@H](O)[C@H](O)CC(=NO[C@@H]4O[C@H](CO)[C@@H](O)[C@H](O)[C@H]4O)[C@@H]3CC[C@H]2C(=O)N1c1ccc(F)cc1F`, for which the z-score in test [1] was -0.234; in test [2], 0.269; in test [3], -0.87; in test [4], 0.506; in test [5], -0.165; in [6] it was 0.717. Also, the z-score in test [7] was 0.738 (inactive); in test [8] it was -0.079; in test [9] it was 0.256; in test [10] it was -0.126 (inactive).

Regarding `CC=CC1=C(CO)[C@H](O)[C@H]2O[C@H]2[C@H]1O`, the z-score was -0.286 in test [1]; 0.292 in test [2]; -0.408 in [3]; 0.0314 in [4]; -0.054 in test [5]; -0.722 in test [6]. For the same compound, the z-score is 0.382 (inactive) in test [7], 0.635 in [8], 0.677 in [9] and -0.482 (inactive) in [10].

In the case of `CC(C)c1ccc(NN2C(C(O)c3ccc4c(c3)OCO4)C=CC3C(=O)N(c4ccccc4)C(=O)C32)cc1` (stereo not given), the z-score in [1] was -0.842; in [2], -0.293; in test [3] it was 0.367; in [4], -0.911; in [5], -0.369; in test [6], -1.53. In addition, the z-score in test [7] was -0.462 (inactive); in test [8], 0.337; in [9], 0.186; in test [10], -0.616 (inactive).

For `CCCNC(=O)[C@@H]1c2ccccc2C(=O)N(Cc2ccccc2Cl)[C@H]1c1ccc(CO)cc1`, the z-score was 2.5 in [1]; 1.42 in [2]; 2.37 in test [3]; -0.138 in test [4]; 1.23 in test [5]; 3.3 in [6]. For the same compound, the z-score is 0.0089 (inactive) in [7], 0.325 in [8], 0.661 in [9] and 2.06 (inactive) in test [10].

For `Cn1cccc1C(O)C1C=CC2C(=O)NC(=O)C2N1Nc1ccccn1` (stereo not given), the z-score in [1] was -1.77; in test [2] it was -0.0273; in test [3], -2.88; in [4], -1.99; in test [5], -3.88; in test [6] it was -4.01. The z-score in [7] was 1.73 (inactive); in [8] it was -1.11; in [9], -1.88; in [10] it was -1.14 (inactive).

On to `COC(=O)CC=C[C@@H](C)[C@@H](C=NO[C@@H](C)c1cc(-c2c(C)cc(C)cc2C)no1)OC`, for which the z-score was -0.542 in [1]; 1.05 in test [2]; -0.618 in test [3]; 0.0635 in test [4]; -0.466 in [5]; -1.13 in test [6]. In addition, the z-score in test [7] was -0.613 (inactive); in test [8], -0.549; in test [9], -1.19; in test [10], 0.16 (inactive).

For the compound `CO[C@H]1O[C@H](CO)[C@@H](OC(=O)Nc2ccc(C#N)cc2)[C@H](OC(=O)c2cc3ccccc3[nH]2)[C@H]1OC(=O)c1cc2ccccc2[nH]1`, the z-score in test [1] was 2.71; in test [2], 0.221; in [3] it was 0.837; in test [4], -2.28; in test [5], -0.909; in [6] it was -1.55. Besides, the z-score in [7] is 0.53 (inactive); in [8] it was -0.405; in test [9], -0.384; in test [10] it was -1.49 (inactive).

Regarding `COC(=O)CC=C[C@@H](C)[C@H](OC)c1ccccc1Br`, the z-score in [1] was 0.408; in [2], -0.662; in test [3], 0.99; in [4], -0.154; in test [5], -1.15; in [6], 0.845. The z-score was -0.288 (inactive) in test [7], 0.0131 in test [8], -0.515 in [9] and -0.0428 (inactive) in [10].

For `COCCOC(=O)N1C(=O)[C@@]2(c3cc(C#CC4(O)CCCCCC4)ccc31)[C@H](C(=O)N1CCN(c3ncccn3)CC1)[C@H]1C(=O)O[C@H](c3ccccc3)[C@H](c3ccccc3)N1[C@@H]2c1ccc(OCCO)cc1`, the z-score in test [1] was 0.514; in test [2], 1.48; in [3] it was -0.118; in test [4], 0.0759; in [5], -1.9; in test [6], -0.866. Besides, the z-score in [7] is -0.224 (inactive); in test [8], -0.479; in test [9] it was -0.653; in [10] it was -0.49 (inactive).

With `CO[C@H]1COC(=O)[C@@H]2CCCN2C(=O)[C@@H](C)COC(=O)CC=C[C@@H]1C`, the z-score in [1] was 0.12; in test [2], -0.142; in test [3] it was -0.364; in test [4] it was -0.122; in test [5] it was 0.358; in test [6] it was 0.00983. The z-score was -0.418 (inactive) in test [7], 0.604 in test [8], 0.0689 in test [9] and 0.314 (inactive) in [10].

As for `CCc1cc2c(nc1CC)CCN(CCC(C)=NOC(C)CN1CCCc3nc(C)c(C)cc31)C2` (stereo not given), the z-score in test [1] was 0.566; in [2], -0.326; in test [3], 0.595; in test [4], -2.4; in test [5], -0.305; in test [6], 1.31. Further, the z-score was -0.415 (inactive) in [7], -0.668 in [8], -0.342 in [9] and 0.103 (inactive) in test [10].

As for `C#C[C@@H]1Oc2ccccc2S(=O)(=O)N2CCC[C@H]12`, the z-score in test [1] is -0.244; in test [2] it was -0.0897; in [3], -0.48; in test [4], 0.0671; in test [5], -1.71; in test [6], -0.998. Besides, the z-score in test [7] is 0.121 (inactive); in [8], 0.51; in test [9], 0.193; in [10] it was -0.884 (inactive).

As for `CCCCCN1CC=CC23O[C@@H]4C=CCOC(=O)[C@@H]4[C@H]2C(=O)N(C(CO)C(C)C)[C@@H]3C1=O` (stereo not given in full), the z-score in [1] was -0.0343; in [2] it was -0.372; in test [3], -0.0721; in [4], 0.949; in test [5] it was 0.12; in test [6] it was -0.794. For the same compound, the z-score in test [7] was 0.196 (inactive); in test [8] it was -0.0576; in test [9], 0.782; in [10], 0.0963 (inactive).

Take `CC1CC/C=C\[C@H]2OC34C=CCN(Cn5nnc6ccccc65)C(=O)[C@H]3N(CCO)C(=O)[C@@H]4C2C(=O)O1` (stereo not given in full): the z-score in test [1] is -0.338; in [2], 1.11; in test [3], -0.447; in [4] it was 0.0362; in [5] it was 0.134; in test [6] it was -0.153. Further, the z-score is -0.798 (inactive) in test [7], 0.691 in test [8], 0.206 in test [9] and 0.676 (inactive) in test [10].

Turning to `CC(CCN1CCc2nc(-c3ccccc3)c(-c3ccccc3)cc2C1)=NO[C@@H](C)c1cn([C@H](CO)Cc2ccccc2)nn1`, the z-score in test [1] was 2.69; in [2], 0.343; in test [3], 1.4; in test [4], -0.352; in test [5], -0.0077; in test [6], 1.87. Further, the z-score was -0.353 (inactive) in [7], 0.555 in test [8], 0.41 in test [9] and -0.81 (inactive) in [10].
